Assay results taken from PubChem BioAssay (NCATS).
A number with no mark means an inactive call. Records with an inconclusive call do not appear. A call without a number means that no potency is given here. Calls of active or inactive are those of the source. Unless noted, the call rests on the fitted dose curve; in most records, active means well fitted curve in the direction sought with a large enough effect; inconclusive means small, poorly fitted or top-dose-only effect, or another doubt; inactive means no such curve, though single readings can be large; an effect the other way counts as inactive or inconclusive.

Assays:
[1] = Cell Viability - HUV-EC-C (AID 542); settings: HUV-EC-C endothelial cell viability, qHTS; series mostly up to 92.2 µM; further: nearly all actives have a fitted effect of over 35% in size; further: potency means the concentration at half of the fitted maximal effect
In short: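 HUV-EC-C normal human vascular endothelial cells, 1000 cells/well, pre-incubated 5 hr at 37 °C, then exposed to compounds for 40 hr at 37 °C in complete medium. Viability measured as intracellular ATP by CellTiter-Glo luminescence; AC50 from Hill fits.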

[2] = Cellular Toxicity (caspase-3) HUV-EC-C (AID 656); settings: HUV-EC-C cells, caspase-3 activation (apoptosis); series mostly up to 92.2 µM
In short: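 Concentration-dependent caspase 3/7 induction was assessed in HUV-EC-C cells exposed for 16 hours. Data scaled between DMSO and tamoxifen (100 uM) controls.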

[3] = Cellular Toxicity (caspase-3) H-4-II-E (AID 663); settings: H-4-II-E rat hepatoma; Potency: caspase-3 activation; caspase-3 activation: at 92.2 µM (top of the series), scaled: DMSO 0%, 100 µM tamoxifen 100%;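 further: cells exposed to compound for 16 hr before readout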
In short: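 Luminescence from caspase-cleaved aminoluciferin substrate, read 20 min after reagent addition, reports caspase 3/7 activation in rat H-4-II-E cells after 16 hr compound exposure. Normalized to DMSO (basal) and 100 uM tamoxifen (100%); AC50 from Hill fits.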

[4] = Cellular Toxicity (caspase-3) Hek293 (AID 664); settings: HEK293 caspase-3 activation, DMSO = 0%, 100 µM tamoxifen = 100%; at 92.2 µM (top of the series);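 further: cells exposed to compound for 16 h at 37 °C before readout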
In short: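 HEK293 cells were exposed to compounds in complete medium for 16 hr at 37 °C, then caspase-3/7 activity was read by Caspase-Glo 3/7 luminescence after 20 min at room temperature. Data normalized to DMSO and 100 uM tamoxifen; AC50 from Hill fits.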

[5] = Cellular Toxicity (caspase-3) NIH 3T3 (AID 666); settings: NIH 3T3 caspase-3 activation, apoptosis/toxicity; series mostly up to 92.2 µM
In short: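 Mouse NIH 3T3 fibroblasts (1000 cells/well) were treated with compound for 16 hr at 37°C in complete medium; caspase-3/7 activity was read by Caspase-Glo luminescence. Normalized to DMSO and 100 uM tamoxifen; AC50 from Hill fits.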

[6] = Cell Viability - LYMP2-003 (AID 965); settings: LYMP2-003 lymphoblastoid cell viability; series mostly up to 92.2 µM;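 further: cells exposed to compounds for 24 h before reading; nearly all actives have a fitted effect of over 50% in size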; further: potency means the concentration at half of the fitted maximal effect
In short: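 qHTS, human lymphoblastoid line, 2500 cells/well, complete medium. 24 h drug, 37 C. ATP-based luminescent readout; Hill-fit AC50.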

[7] = Cell Viability - LYMP2-025 (AID 976); settings: LYMP2-025 lymphoblastoid cell viability; series mostly up to 92.2 µM; further: potency means the concentration at half of the fitted maximal effect
In short: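 Human lymphoblastoid LYMP2-025 cells (2500/well) were pre-incubated 5 hr at 37 C, then treated with compounds for 24 hr at 37 C in complete medium. Viability was read as intracellular ATP by CellTiter-Glo luminescence; AC50 from Hill fits.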

[8] = Cell Viability - LYMP2-007 (AID 979); settings: LYMP2-007 lymphoblastoid cell viability; series mostly up to 92.2 µM;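 further: cells exposed to compound for 24 h before reading; nearly all actives have a fitted effect of over 60% in size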; further: potency means the concentration at half of the fitted maximal effect
In short: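 Human lymphoblastoid cells (2500/well) were plated in complete medium, incubated 5 hr at 37 C, then exposed to compounds for 24 hr at 37 C. Intracellular ATP was read by CellTiter-Glo luminescence after 30 min at room temperature; AC50 from Hill fits.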

[9] = target: Voltage-gated inwardly rectifying potassium channel KCNH2 (Homo sapiens) (UniProt Q12809); assay: qHTS Assay for Small Molecule Inhibitors of the Human hERG Channel Activity (AID 588834); settings: U2OS BacMam hERG, FluxOR thallium flux fluorescence; series mostly up to 92.2 µM;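 further: lower thallium flux fluorescence means stronger hERG block; nearly all actives have a fitted effect of over 50% in size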; further: potency means the concentration at half of the fitted maximal effect
In short: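 Blockade is seen as reduced FluxOR thallium-flux fluorescence in U2OS cells expressing hERG from a BacMam construct, in Opti-MEM with 2% FCS. Concentration-response data fitted to the Hill equation for AC50.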

[10] = qHTS assay for small molecule disruptors of the mitochondrial membrane potential - 1 hr assay (AID 651754; calls by dose curve; further: nearly all actives have a fitted effect of over 35% in size); settings: series mostly up to 92.2 µM
In short: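 HepG2 cells, attached overnight at 37C, were exposed to compound or DMSO vehicle for 1 hr at 37C, 5% CO2, then stained with Mito-MPS dye for 30 min. Red aggregate versus green monomer fluorescence reports membrane potential.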

[11] = qHTS assay for small molecule disruptors of the mitochondrial membrane potential - 5 hr assay (AID 651755; calls by dose curve; further: nearly all actives have a fitted effect of over 40% in size); settings: JC-1-type ratio dye; series mostly up to 92.2 µM
In short: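 HepG2 cells, attached overnight at 37C, were exposed to compound or DMSO for 5 hr at 37C, 5% CO2. Mito-MPS dye was then added for 30 min, and fluorescence read at 490/535 nm (monomers) and 540/590 nm (aggregates).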

[12] = Cell Viability - HepG2 (AID 433; calls by dose curve;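 further: potency means the concentration at half of the fitted maximal effect; potency for ATP loss meaning cytotoxicity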); settings: qHTS
In short: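 In this qHTS format, a 40 h, 37 °C compound incubation of HepG2 cells in complete medium precedes a 20 min CellTiter-Glo step at room temperature. Tamoxifen and doxorubicin serve as positive controls; Hill-equation fits yield AC50.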

[13] = Cell Viability - NIH 3T3 (AID 541); settings: NIH 3T3 cell viability, qHTS; activity change, negative = cytotoxicity: at 92.2 µM (top of the series); further: nearly all actives have a fitted effect of over 25% in size; further: potency means the concentration at half of the fitted maximal effect
In short: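 NIH 3T3 mouse embryo fibroblasts (1000 cells/well) were plated in complete medium and treated with compound for 40 hr at 37 °C. Viability was read as intracellular ATP by CellTiter-Glo luminescence; AC50 values came from Hill-equation fits of concentration-response data.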

[14] = Cell Viability - Mesenchymal (AID 546); settings: mesenchymal cells viability, qHTS; activity change, negative = cytotoxicity: at 91.7 µM (top of the series);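 further: cells exposed to compound for 40 hours before reading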; further: potency means the concentration at half of the fitted maximal effect
In short: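 Normal human renal glomerulus-derived kidney mesenchymal cells, 1000 per well in complete medium, were treated with compounds for 40 hr at 37 °C. Viability was read as intracellular ATP by CellTiter-Glo luminescence; AC50 values came from Hill-equation fits of qHTS concentration-response data.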

[15] = Cellular Toxicity (caspase-3) Mesangial (AID 660); settings: mesangial cells, normalized: DMSO 0%, 100 µM tamoxifen 100%; at 91.7 µM (top of the series);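 further: cells exposed to compound for 16 h before the caspase read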
In short: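 Human renal glomerular mesangial cells (1000/well) were treated with compounds for 16 h at 37 °C in complete medium, then caspase 3/7 activity was read by Caspase-Glo luminescence. Data were normalized to DMSO and 100 uM tamoxifen; AC50 from Hill fits.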

[16] = Cell Viability - LYMP1-002 - Assay at 16 hr (AID 948); settings: LYMP1-002 lymphoblastoid cell viability; series mostly up to 92.2 µM
In short: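 In this qHTS, lymphoblastoid LYMP1-002 cells (human) receive compounds for 16 hr at 37 C. Viability is taken from CellTiter-Glo ATP luminescence, and AC50 derives from standard Hill fits.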

[17] = qHTS assay for cell viability of the p53RE-bla HCT-116 cell line (AID 743292); settings: p53RE-bla HCT-116 viability, ATP luminescence, 16 h; series mostly up to 95 µM; further: nearly all actives have a fitted effect of over 55% in size; further: potency means the concentration at half of the fitted maximal effect
In short: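 ATP-based luminescence, 16 h compound exposure at 37 C, p53RE-bla HCT-116 cells at 4,000/well.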

[18] = Cell Viability - LYMP1-003 - Assay at 24 hr (AID 963); settings: LYMP1-003 lymphoblastoid cell viability; series mostly up to 92.2 µM; further: potency means the concentration at half of the fitted maximal effect
In short: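 Human lymphoblastoid LYMP1-003 cells (2500/well) were rested 5 hr at 37 C, then exposed to compounds in complete medium for 24 hr at 37 C. Cellular ATP was quantified by CellTiter-Glo luminescence, and AC50 values came from Hill fits of concentration-response data.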

[19] = Cell Viability - LYMP1-002 - Assay at 24 hr (AID 993); settings: LYMP1-002 lymphoblastoid cells viability; series mostly up to 92.2 µM
In short: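 Human lymphoblastoid LYMP1-002 cells, 2500/well in complete medium, were treated with compounds for 24 h at 37 C; intracellular ATP was read by CellTiter-Glo luminescence. AC50 values came from Hill-equation fits of qHTS concentration-response data.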

[20] = Cell Viability - Hek293 (AID 427;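 active means compounds whose dose-response curve shows a full or clear partial loss of cell viability, called from curve shape rather than a numeric limit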;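 further: potency means the concentration at half of the fitted maximal effect; cells exposed to compound for 40 hours at 37 °C before reading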); settings: qHTS
In short: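 Luminescent ATP read-out (CellTiter-Glo, 20 min RT) after 40 hr compound exposure at 37 °C in complete medium. Signal normalized to DMSO (basal) and 100 uM tamoxifen (100% inhibition); concentration-response fitted with the standard Hill equation to give AC50.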

Sequence of Voltage-gated inwardly rectifying potassium channel KCNH2 (Homo sapiens) (Q12809 whole entry, looked up): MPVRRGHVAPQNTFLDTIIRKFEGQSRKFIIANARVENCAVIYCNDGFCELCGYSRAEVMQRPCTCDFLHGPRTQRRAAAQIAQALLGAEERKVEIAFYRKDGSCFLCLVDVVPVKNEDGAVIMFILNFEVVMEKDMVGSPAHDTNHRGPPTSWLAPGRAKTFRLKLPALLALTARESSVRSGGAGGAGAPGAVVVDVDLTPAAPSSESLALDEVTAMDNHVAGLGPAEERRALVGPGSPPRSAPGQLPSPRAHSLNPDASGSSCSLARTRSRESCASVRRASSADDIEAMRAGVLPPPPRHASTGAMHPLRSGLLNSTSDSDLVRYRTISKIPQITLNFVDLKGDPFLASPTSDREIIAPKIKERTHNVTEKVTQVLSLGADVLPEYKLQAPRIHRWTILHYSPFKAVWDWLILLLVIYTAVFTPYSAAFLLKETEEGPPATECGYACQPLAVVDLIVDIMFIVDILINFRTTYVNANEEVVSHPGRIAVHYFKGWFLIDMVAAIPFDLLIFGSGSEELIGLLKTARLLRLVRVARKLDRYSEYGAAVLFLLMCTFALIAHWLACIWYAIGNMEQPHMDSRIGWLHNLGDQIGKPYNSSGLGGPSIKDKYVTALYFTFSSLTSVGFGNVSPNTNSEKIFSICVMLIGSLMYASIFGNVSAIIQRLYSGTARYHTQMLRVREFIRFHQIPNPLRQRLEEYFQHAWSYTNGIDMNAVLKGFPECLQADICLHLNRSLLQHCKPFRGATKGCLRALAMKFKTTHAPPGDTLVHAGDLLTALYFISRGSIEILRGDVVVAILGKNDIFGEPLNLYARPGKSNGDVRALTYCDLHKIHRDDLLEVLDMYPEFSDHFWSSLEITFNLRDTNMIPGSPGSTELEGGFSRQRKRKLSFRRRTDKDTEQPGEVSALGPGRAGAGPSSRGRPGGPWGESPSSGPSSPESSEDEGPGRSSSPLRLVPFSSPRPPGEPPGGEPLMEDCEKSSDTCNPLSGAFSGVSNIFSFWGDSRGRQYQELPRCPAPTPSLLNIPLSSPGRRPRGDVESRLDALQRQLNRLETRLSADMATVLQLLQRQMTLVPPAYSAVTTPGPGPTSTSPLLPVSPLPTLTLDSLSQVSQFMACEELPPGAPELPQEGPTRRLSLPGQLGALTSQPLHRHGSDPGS

**Q.** What does the source list for `O=C1OC(O)C(C(Cl)Cl)=C1Cl` (stereo not drawn)?
**A.** Potency [1]: inactive; Potency [2]: inactive; caspase-3 activation [3]: 24.6%; caspase-3 activation [4]: 0.823%; Potency [5]: inactive; Potency [6]: 15.8 µM (active); Potency [7]: 31.6 µM (active); Potency [8]: 25.1 µM (active); Potency [9]: inactive; Potency [10]: inactive; Potency [11]: inactive

**Q.** Which Potency [12] does the source give for `CC/C(=C(\c1ccccc1)c1ccc(OCCN(C)C)cc1)c1ccc(O)cc1` here?
**A.** 29.4 µM (active)

**Q.** And the activity change, negative = cytotoxicity [13]?
**A.** -141% (active)

**Q.** And the Potency [1]?
**A.** 31.6 µM (active)

**Q.** And the Potency [14]?
**A.** 31.6 µM (active)

**Q.** What about the caspase-3 activation [15] of the same compound?
**A.** -2.42%

**Q.** And the caspase-3 activation [3]?
**A.** 124% (active)

**Q.** What about the Potency [5] of the same compound?
**A.** inactive

**Q.** And the Potency [16]?
**A.** inactive

**Q.** And the Potency [10]?
**A.** inactive

**Q.** What about the Potency [11] of the same compound?
**A.** inactive

**Q.** And the Potency [17]?
**A.** 70.8 µM (active)

**Q.** What does the source list for `C/C=C1\C(=O)C[C@H]2[C@@H]3CCC4=CC(=O)CC[C@]4(C)[C@H]3CC[C@]12C`?
**A.** Potency [12]: > 92 µM; activity change, negative = cytotoxicity [13]: -149% (active); Potency [14]: inactive; Potency [2]: inactive; caspase-3 activation [15]: 1.02%; caspase-3 activation [3]: 22.9%; Potency [5]: inactive; Potency [16]: inactive; Potency [18]: inactive; Potency [6]: inactive; Potency [7]: inactive; Potency [8]: inactive; Potency [19]: inactive; Potency [9]: 35.5 µM (active); Potency [10]: inactive; Potency [11]: inactive; Potency [17]: inactive

**Q.** Which results are given for `C=CC(=O)OCC(CO)(COC(=O)C=C)COC(=O)C=C`?
**A.** Potency [20]: 8.68 µM (active); Potency [12]: > 92 µM; Potency [13]: 2 µM (active); Potency [1]: 50.1 µM (active); activity change, negative = cytotoxicity [14]: -91.9% (active); Potency [2]: inactive; caspase-3 activation [4]: -6.03%; Potency [5]: inactive; Potency [9]: inactive

**Q.** Which results are given for `C=C(C)c1ccccc1`?
**A.** Potency [20]: > 92 µM; Potency [12]: > 92 µM; Potency [13]: inactive; Potency [1]: inactive; Potency [14]: inactive; Potency [2]: inactive; caspase-3 activation [15]: 0.545%; caspase-3 activation [3]: 1.07%; caspase-3 activation [4]: 0.697%; Potency [5]: inactive; Potency [16]: inactive; Potency [18]: inactive; Potency [6]: inactive; Potency [7]: inactive; Potency [8]: inactive; Potency [19]: inactive; Potency [9]: inactive; Potency [10]: inactive; Potency [11]: inactive; Potency [17]: inactive

**Q.** Which Potency [20] does the source give for `C=CC(=O)OCCOCCOC(=O)C=C` here?
**A.** 27 µM (active)

**Q.** What about the Potency [13] of the same compound?
**A.** 3.16 µM (active)

**Q.** And the activity change, negative = cytotoxicity [14]?
**A.** -100% (active)

**Q.** What about the Potency [2] of the same compound?
**A.** inactive

**Q.** What about the caspase-3 activation [15] of the same compound?
**A.** 0.177%

**Q.** What about the caspase-3 activation [4] of the same compound?
**A.** 5.92%

**Q.** What about the Potency [5] of the same compound?
**A.** inactive

**Q.** What about the Potency [18] of the same compound?
**A.** 31.6 µM (active)

**Q.** And the Potency [6]?
**A.** 12.6 µM (active)

**Q.** And the Potency [7]?
**A.** 31.6 µM (active)

**Q.** What about the Potency [8] of the same compound?
**A.** 25.1 µM (active)

**Q.** What about the Potency [9] of the same compound?
**A.** inactive

**Q.** And the Potency [10]?
**A.** inactive

**Q.** What about the Potency [11] of the same compound?
**A.** inactive

**Q.** And the Potency [17]?
**A.** inactive
